Experimental data: the supplement of paper PMC3334620
Whole data set: some 33,000 sequences, median “E-score (-0.5 to 0.5)” near -0.013, cut for the highest 2% near 0.3. Many of the other results were omitted from the sample, so the highest values are more common in it than they were.

The sequences below were run against T1, Msn1 (UniProt P22148) (assay: PBM E-score (8-mer binding enrichment) (E-score (-0.5 to 0.5)); higher = stronger / more preferred TF binding). Details: protein concentration: 200 nM; construct: GST-full length.
T1 sequence: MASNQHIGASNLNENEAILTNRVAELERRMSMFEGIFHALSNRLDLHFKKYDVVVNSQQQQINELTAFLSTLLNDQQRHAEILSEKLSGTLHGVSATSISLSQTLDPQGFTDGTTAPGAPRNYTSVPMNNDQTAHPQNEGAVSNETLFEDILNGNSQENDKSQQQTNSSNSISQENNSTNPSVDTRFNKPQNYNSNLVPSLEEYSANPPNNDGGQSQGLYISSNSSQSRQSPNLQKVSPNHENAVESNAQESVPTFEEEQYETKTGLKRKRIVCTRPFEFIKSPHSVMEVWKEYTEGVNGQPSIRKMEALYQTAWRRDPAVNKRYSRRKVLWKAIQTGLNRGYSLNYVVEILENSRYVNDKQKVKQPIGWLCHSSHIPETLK
Method in brief: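 Yeast transcription factors, full-length or as DNA-binding domains, were expressed with a GST tag using PURExpress in vitro transcription/translation. At about 100-200 nM they were applied to universal all-10-mer Agilent arrays, double-stranded by primer extension on fresh or once-stripped slides. Fluorescent anti-GST detected bound protein, and masliner normalised the scans. E-scores for ungapped eight-base words, pooled with reverse complements, came from the Universal PBM Analysis Suite.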

Row | Sequence | PBM E-score
1 | GTTAGACA | 0.33
2 | CTTGTATC | 0.106
3 | CTGTCCGC | 0.114
4 | AGTTAGAC | 0.124
5 | CCATAGAG | 0.0389
6 | AATGCCCC | -0.197
7 | AGTGCTCA | -0.229
8 | GCGTCCCA | 0.0223
9 | GTCTTGGA | 0.0469
10 | GCAGTAGC | -0.289
11 | TAATGGAA | 0.151
12 | GAAATTAA | 0.34
13 | CGTGTCTC | 0.26
14 | AAAAAGAA | 0.036
15 | CAGGACAC | 0.407
16 | TCCTTGCA | 0.0515
17 | AGGCGGTG | -0.217
18 | AACGGACG | 0.0165
19 | AATGTCGA | 0.299
20 | ATGTACGA | 0.215
21 | GCCAGGAC | 0.212
22 | AACAAGAC | 0.135
23 | TGAGGCCA | -0.117
24 | GCGGACCA | 0.0483
25 | AGCGACAA | 0.301

Row | Sequence | PBM E-score
26 | AGCGCAGC | -0.115
27 | TACAAGGA | 0.197
28 | CTTGTACC | 0.286
29 | CAGCACTG | -0.226
30 | AAGGACTA | -0.00885
31 | CGATAACC | 0.0193
32 | AGGTCTCG | -0.156
33 | CAACAAAC | -0.0143
34 | ACCGCGTG | -0.118
35 | AAAACACC | 0.0787
36 | CCAGACAA | 0.258
37 | GCATAAAA | 0.128
38 | CGTCCCTA | -0.0646
39 | CTAGCCAA | 0.00535
40 | CTTGGACC | -0.163
41 | GATGACTA | -0.0556
42 | GCTTGAAC | 0.187
43 | GAAAAGGC | -0.0462
44 | AAACGTCT | 0.24
45 | AAGATGTC | 0.252
46 | AGATGACA | 0.157
47 | GGACAACA | 0.337
48 | GAACATCC | 0.162
49 | AGTTAAAT | 0.0476
50 | ATAGGACG | 0.242

Row | Sequence | PBM E-score
51 | AAAAGTAT | 0.17
52 | CGCTGACG | -0.24
53 | CATATGTC | 0.449
54 | ACCTAACG | -0.203
55 | TAGACAGA | 0.177
56 | ATTGGACG | 0.211
57 | AGGTGCCC | -0.275
58 | AAAGTCCT | 0.427
59 | ACGGTCGG | -0.0232
60 | CGTAAGTA | 0.0282
61 | CTCCGGAA | 0.0926
62 | AATTGTAC | 0.365
63 | ACGTACAA | 0.234
64 | TGAGTGAA | -0.115
65 | ACCGATTC | -0.0811
66 | GGGACCAC | -0.255
67 | GCGGGACC | -0.22
68 | ATAAATTG | 0.225
69 | ACTCGACC | -0.143
70 | CTTGTCAC | 0.296
71 | TCTAGCAA | 0.0862
72 | CAATTGTC | 0.445
73 | ATTTATAC | 0.176
74 | AGGTCTAG | -0.134
75 | CTCCGACA | 0.174

Row | Sequence | PBM E-score
76 | AGATTAAA | 0.309
77 | AGAAGAGC | -0.0669
78 | TGACATAA | 0.364
79 | CGACACAA | 0.00596
80 | CTACACGC | -0.145
81 | ACAAGTCA | 0.0996
82 | GCAAGAAA | 0.0128
83 | AACAAGTC | 0.103
84 | GTCAGACA | 0.323
85 | CTGAGAAG | -0.24
86 | GACATCCC | 0.374
87 | TCTGTCCA | 0.363
88 | CAAGATCC | 0.0979
89 | ATACAAAC | 0.125
90 | CGGACCGA | 0.165
91 | CGGACAAG | 0.418
92 | GCTAGGAC | 0.267
93 | CGGACCAG | -0.125
94 | ATTACTGG | -0.119
95 | ATTGGAAG | -0.0559
96 | GCGGTAGC | 0.041
97 | AAACAAAT | 0.199
98 | GTCAGGAC | 0.316
99 | AGACATTA | 0.429
100 | GCACATTA | -0.0601

Row | Sequence | PBM E-score
101 | CTTTGTTC | 0.0603
102 | CGTTCGCC | -0.0525
103 | ATATCCGG | 0.11
104 | TATGTAAA | 0.0978
105 | AACATGTT | -0.0343
106 | ACATGTAG | 0.244
107 | ACATGTAT | 0.312
108 | ACGTGTCT | 0.16
109 | CAGGACAA | 0.481
110 | ACAAATCG | 0.276
111 | ATAGATCC | -0.0574
112 | AACAATCC | 0.136
113 | AGGACAAT | 0.483
114 | ACAAAGGT | 0.218
115 | GCACAGGA | 0.0138
116 | CAAGCGTA | -0.0459
117 | GACAATAC | 0.377
118 | GGAGACAA | 0.32
119 | CGTCACAA | 0.137
120 | ATATGTAC | 0.371
121 | TAAGGATA | 0.13
122 | AGTCATAA | 0.0855
123 | ACTGACCT | -0.063
124 | AATCCAAG | 0.0229
125 | CTGCGATA | 0.0274

Row | Sequence | PBM E-score
126 | ACCTTCCA | -0.119
127 | TTACAAAA | 0.12
128 | TAGGACCA | 0.202
129 | AGTTACAT | -0.0774
130 | TTAGACAA | 0.394
131 | ACGTGCCT | -0.148
132 | CCACGTGG | -0.276
133 | CGTGCTGC | -0.144
134 | AACTGCCC | -0.105
135 | CCTATCTA | -0.0647
136 | AATCGAAT | 0.047
137 | GCGCGCGC | 0.333
138 | ACAATGTC | 0.452
139 | TAGATTCA | -0.192
140 | CAGCAGAC | 0.0732
141 | CAAAGACA | 0.361
142 | AACTACTT | 0.00311
143 | ACTTAGCG | 0.074
144 | GTCGACAC | 0.141
145 | TGAATGAA | 0.0496
146 | CTCTCCCC | -0.213
147 | CTAAGACA | 0.302
148 | AGACATGC | 0.21
149 | CCGCTCTA | 0.0134
150 | ATGTCAGA | 0.265

Row | Sequence | PBM E-score
151 | AGTAGGCA | -0.07
152 | CCAGCGGC | -0.0286
153 | CTAAGCCC | -0.154
154 | GACAAAGC | 0.393
155 | GTACTAGA | 0.308
156 | ATGTCGTC | 0.191
157 | ATACAATC | -0.0273
158 | GAGGACCA | -0.184
159 | CGTTGTCA | -0.023
160 | CACAATGG | 0.0832
161 | GAAAAGTC | 0.326
162 | CCCGACAA | 0.329
163 | TAAGAAAA | 0.00824
164 | TATTTTGA | 0.033
165 | GCTTATAA | -0.0204
166 | AAAGACCG | 0.0194
167 | GGACTTTA | 0.328
168 | AGCAGTTA | -0.0695
169 | GACATTCC | 0.456
170 | AAGACAAC | 0.221
171 | CGGACAAA | 0.484
172 | AAGACATA | 0.382
